Assay outcomes deposited in PubChem by Broad Institute.
Tcruzi prolif: T. cruzi intracellular proliferation inhibitors, primary screen, cell-based, beta-gal Tulahuen parasites, NIH3T3 host, luminescence; T. cruzi beta-gal in NIH3T3, GalScreen luminescence, 90 h; inhibition, % at 8.34 µM; 77,000 compounds, 5.9% hits;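 active = mean inhibition above about 93%, with at least 55% of replicates each passing it, limit read from the data, passing the limit was not always enough; inconclusive = only one of those two conditions holds; inactive = neither condition holds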
C diff growth: C. difficile growth inhibitors, primary screen, HTS. growth activity, negative = inhibition, % at 16 µg/mL (by protocol). 86,000 compounds, 0.25% hits. Clostridium difficile clinical isolate growth, OD600, 24 h; hits give low values;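 active = mean growth activity at or below -80% and every replicate also at or below -80%; inconclusive = mean at or below -80% but some replicate above -80%; inactive = mean growth activity above -80%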;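 also: 0% = DMSO wells and -100% = levofloxacin 16 µg/mL wells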
Pf Dd2 growth: P. falciparum Dd2 growth inhibitors, primary screen, SYBR Green fluorescence, single dose replicates. AID 1159554, 2015. 94,000 compounds, 2.3% hits. 72 h; hits give low values. activity change, % at 10 µM; in the data active = activity change below about -80%; inconclusive = no clear call, values can overlap the other calls
Starred values were filed as active, the others as inactive; ? = inconclusive; / = no result given; ! = not active in a repeat. A selection: hits, their analogues and other compounds. The true share with any hit is near 6.7%.

SMILES | Tcruzi prolif | C diff growth | Pf Dd2 growth
CN(C)C(=O)c1ccc(-c2ccc([C@@H]3[C@H](CO)N4CCCCN(C(=O)C5CC5)C[C@@H]34)cc2)cc1 | 67 | 3 | -12
COCCNC(=O)C[C@H]1C[C@H]2c3cc(N(C)C)ccc3O[C@H]2[C@@H](CO)O1 | / | 0 | 8
CN1C(=O)c2cc(NC(=O)c3cnccn3)ccc2OC[C@H]2O[C@@H](CC(=O)N[C@H]3CCN(Cc4ccccc4)C3)CC[C@@H]21 | 82 | -2 | 7
Cc1ccc(-c2ccc3c(c2)O[C@H](CN(C)C(=O)Nc2ccc(F)cc2)[C@@H](C)CN([C@H](C)CO)S3(=O)=O)cc1 | 16 | 2 | 9
Cc1noc(C)c1S(=O)(=O)N(C)C[C@@H]1OCCCC[C@H](C)Oc2ccc(NS(=O)(=O)c3ccc(Cl)cc3)cc2C(=O)N([C@@H](C)CO)C[C@H]1C | 73 | -6 | -30
COc1ccc2c3c([nH]c2c1)[C@H](CO)N(Cc1cccc(Cl)c1)CC31CCN(C(C)=O)CC1 | / | -1 | -89*
CCCC#Cc1cnc2c(c1)C(=O)N([C@@H](C)CO)C[C@H](C)[C@H](CN(C)C(=O)Nc1cccc(F)c1)O2 | / | 1 | -88*
C[C@@H]1CCCCO[C@@H](CN(C)C(=O)Nc2cccc3ccccc23)[C@@H](C)CN([C@H](C)CO)C(=O)c2cc(NC(=O)Cc3ccccc3)ccc2O1 | -35 | 19 | -84*
C[C@@H]1CN([C@H](C)CO)S(=O)(=O)c2ccc(C#Cc3cccc(F)c3)cc2O[C@H]1CN(C)S(=O)(=O)c1cn(C)cn1 | -12 | -3 | -69
Cc1noc(C)c1NC(=O)N(C)C[C@H]1Oc2ccc(N(C)C)cc2C(=O)N([C@H](C)CO)C[C@@H]1C | 73 | 7 | -76
CO[C@@H]1CN(C)C(=O)c2ccc(NC(=O)c3ccc4c(c3)OCO4)cc2OC[C@@H](C)N(Cc2ccc3c(c2)OCO3)C[C@H]1C | 92 | 5 | -85*
Cc1cccc(S(=O)(=O)N(C)C[C@@H]2OCc3ccccc3-c3c(n(C)c4ccccc34)C(=O)N([C@@H](C)CO)C[C@H]2C)c1 | 65 | / | -82*
COc1ccc(S(=O)(=O)Nc2ccc3c(c2)C(=O)N([C@@H](C)CO)C[C@H](C)[C@H](CN(C)C(=O)c2ccccc2)OCCCC[C@@H](C)O3)cc1 | -2 | 9 | -39
C[C@@H]1CN([C@H](C)CO)C(=O)c2cc(NC(=O)Nc3ccc4c(c3)OCO4)ccc2O[C@H]1CN(C)C(=O)Nc1ccc(F)cc1 | -2 | 0 | 29
Cc1ccccc1-c1cnc2c(c1)C(=O)N([C@@H](C)CO)C[C@@H](C)[C@H](CN(C)Cc1cccnc1)O2 | 41 | 1 | 12
CCCC#Cc1cnc2c(c1)C(=O)N([C@@H](C)CO)C[C@H](C)[C@H](CN(C)Cc1ccc3c(c1)OCO3)O2 | 47 | 6 | -8
C[C@@H]1CN([C@H](C)CO)C(=O)c2cccc(NC(=O)c3nc4ccccc4s3)c2O[C@H]1CN(C)Cc1ccncc1 | / | -5 | -42
C[C@H]1CN([C@@H](C)CO)S(=O)(=O)c2ccc(C#CC3CCCC3)cc2O[C@@H]1CN(C)Cc1cncnc1 | / | / | -39
CCCNC(=O)N1CC2(CCN(Cc3cccc(OC)c3)CC2)c2c(n(C)c3cc(OC)ccc23)[C@@H]1CO | / | -3 | -89*
COc1ccc(S(=O)(=O)N(C)C[C@H]2OCCCC[C@@H](C)Oc3ccc(N(C)C)cc3C(=O)N([C@H](C)CO)C[C@@H]2C)cc1 | 36 | -2 | -83*!
Cc1ccc(S(=O)(=O)Nc2ccc3c(c2)CC(=O)N([C@@H](C)CO)C[C@H](C)[C@H](CN(C)C(=O)NC2CCCCC2)O3)cc1 | 2 | -12 | 15
Cc1ccccc1S(=O)(=O)N(C)C[C@H]1OCc2ccccc2-c2ccccc2C(=O)N([C@@H](C)CO)C[C@H]1C | 92 | 1 | -87*
C[C@@H]1CN([C@H](C)CO)C(=O)c2cc(NC(=O)Nc3cccc4ccccc34)ccc2O[C@@H](C)CCCCO[C@@H]1CN(C)S(=O)(=O)c1ccccc1 | / | 2 | -93*
O=C(C[C@@H]1CC[C@H](NS(=O)(=O)c2ccc(F)cc2)[C@H](CO)O1)NC1CCC1 | -30 | 4 | -7
COCC(=O)N1CC(=O)N2[C@H](CO)[C@@H](c3ccc(C#Cc4cccc(OC)c4)cc3)[C@@H]2C1 | / | -11 | -2
COC(=O)C[C@@H]1C[C@H]2c3cc(NC(=O)Nc4ccccc4)ccc3O[C@H]2[C@@H](CO)O1 | 5 | 8 | 23
CC(C)(C)[S@@](=O)N1Cc2cc(C(=O)NCCc3ccncc3)nc(-c3cccc(-c4cccc(C#N)c4)c3)c2[C@H]1CCO | 78 | / | -43
